# Measurements: paper PMC4336329 (PLoS ONE, 2015)
# The campaign covered roughly 310,000 compounds. About 2,200 (0.71%) showed an effect of 50% or more. Effects have a minus sign here. The sample as a whole holds a higher share of strong results than the screen did.
# Molecular target: human ether-à-go-go-related gene (hERG) potassium channel (human, UniProt Q12809)
# Test: primary screen, population patch clamp on CHO cells stably expressing hERG; higher = less effect of the substance
# human ether-à-go-go-related gene (hERG) potassium channel, sequence (Q12809 whole entry, looked up): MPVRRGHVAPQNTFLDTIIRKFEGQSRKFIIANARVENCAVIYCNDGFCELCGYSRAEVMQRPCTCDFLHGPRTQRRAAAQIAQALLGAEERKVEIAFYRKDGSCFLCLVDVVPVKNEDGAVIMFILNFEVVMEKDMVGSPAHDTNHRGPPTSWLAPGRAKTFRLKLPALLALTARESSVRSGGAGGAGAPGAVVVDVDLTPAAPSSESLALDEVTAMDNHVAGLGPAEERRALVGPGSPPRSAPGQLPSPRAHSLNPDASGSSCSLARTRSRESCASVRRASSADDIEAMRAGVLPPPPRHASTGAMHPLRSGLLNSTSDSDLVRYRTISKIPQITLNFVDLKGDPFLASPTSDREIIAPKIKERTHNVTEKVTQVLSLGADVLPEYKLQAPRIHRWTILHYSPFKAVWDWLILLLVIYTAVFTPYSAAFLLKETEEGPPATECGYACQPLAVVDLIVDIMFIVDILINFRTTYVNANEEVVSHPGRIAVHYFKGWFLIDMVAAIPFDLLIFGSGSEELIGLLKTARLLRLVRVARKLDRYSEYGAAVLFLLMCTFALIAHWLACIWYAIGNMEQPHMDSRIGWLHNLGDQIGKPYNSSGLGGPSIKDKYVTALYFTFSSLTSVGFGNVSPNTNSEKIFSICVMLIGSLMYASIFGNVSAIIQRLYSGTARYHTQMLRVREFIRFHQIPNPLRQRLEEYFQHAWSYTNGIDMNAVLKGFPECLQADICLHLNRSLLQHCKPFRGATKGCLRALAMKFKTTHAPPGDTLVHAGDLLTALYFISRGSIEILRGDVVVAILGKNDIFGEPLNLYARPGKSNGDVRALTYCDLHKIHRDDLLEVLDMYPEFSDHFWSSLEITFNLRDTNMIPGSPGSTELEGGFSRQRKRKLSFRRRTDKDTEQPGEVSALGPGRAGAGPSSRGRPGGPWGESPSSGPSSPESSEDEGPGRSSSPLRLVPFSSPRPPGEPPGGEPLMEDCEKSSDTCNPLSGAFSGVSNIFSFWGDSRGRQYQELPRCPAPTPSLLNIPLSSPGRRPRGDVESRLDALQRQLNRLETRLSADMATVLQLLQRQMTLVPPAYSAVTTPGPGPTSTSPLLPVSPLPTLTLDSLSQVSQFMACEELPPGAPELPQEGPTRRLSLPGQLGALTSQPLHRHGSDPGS
row,SMILES,"hERG current change (%, negative = inhibition) at 1uM"
1,COc1ccc(NC(=O)C(c2ccccc2)N(C)C(=O)c2ccc(=O)[nH]c2)cc1 (stereo not drawn),16.6%
2,CC(C)(C)NC(=O)/C(=C\C=C\c1ccccc1)NC(=O)c1ccc([N+](=O)[O-])cc1,11.2%
3,CC(C)n1cnc2c(NCc3ccccc3)nc(NCc3ccccc3)nc21,10.4%
4,CC(C)C[C@@H](CO)NC(=O)CC[C@H](NC(=O)OC(C)(C)C)C(=O)N(Cc1ccccc1)Cc1ccccc1,16%
5,CN(Cc1ccccn1)C(=O)C1CCC(=O)N(Cc2cccc(F)c2)C1 (stereo not drawn),8.55%
6,O=C(NCc1ccccc1)c1cccc(S(=O)(=O)NCc2ccccc2)c1,6.18%
7,CCn1nc(C(=O)NNC(=O)c2ccccc2OCc2c(C)noc2C)c2ccccc2c1=O,9.55%
8,Cc1ccc(C(=O)N/C(=C\c2ccc(Cl)cc2)C(=O)NCCN2CCOCC2)cc1,-70.6%
9,Cc1cc(Cl)ccc1C(=O)C1CCCN(C2CCSCC2)C1 (stereo not drawn),-49.3%
10,COCCNC(=O)c1ccc(CSc2nc3ccccc3s2)cc1,3.95%
11,Cc1ccc(C23CC4CC(CC(C(=O)OCC(=O)NC5CCS(=O)(=O)C5)(C4)C2)C3)cc1 (stereo not drawn),1.74%
12,COc1cc(CN2CCN(Cc3ccc(C)cc3)CC2)c([N+](=O)[O-])cc1OC.O=C(O)C(=O)O,-73.4%
13,CC(C)CCC(CCNCc1ccccn1)c1ccc(Cl)cc1 (stereo not drawn),-40.7%
14,COc1ccc(/C=C/C(=O)NC2CCN(Cc3ccccc3)CC2)cc1OC,12%
15,Cc1csc(Sc2ccc(S(=O)(=O)N3CCCC3)cn2)n1,-2.28%
16,Cl.O=C(NCCN1CCCC1)c1cccc(Cl)c1,-13.1%
17,Cc1cccc(NC(=O)CCN2CCN(C/C=C/c3ccccc3)CC2)c1.Cl,-82.5%
18,CCOC(=O)C1(Cc2cccc(OC)c2)CCCN(Cc2nccn2CC)C1 (stereo not drawn),-13.5%
19,COc1nc(Nc2ccc([N+](=O)[O-])cc2)nc(NC2CCCCC2)n1,11.2%

row,SMILES,"hERG current change (%, negative = inhibition) at 1uM"
1,COc1ccc2nc3sc(C(=O)N4CCN(C)CC4)cc3cc2c1,-12%
2,c1cnc2ccc(C(c3nnnn3C3CCCCC3)N3CCN4CCCC4C3)cc2c1 (stereo not drawn),-96.9%
3,O=[N+]([O-])c1ccc(N2CCN(C(=S)NCc3ccc(Cl)cc3)CC2)cc1,12.9%
4,COc1ccccc1CCNC(=O)C(=O)NCC1OCCN1S(=O)(=O)c1cc(F)ccc1F (stereo not drawn),8.74%
5,CC1CCN(CCc2nc3cc(NS(=O)(=O)c4ccc(F)cc4)ccc3n2C)CC1,-54.8%
6,COc1cc(C(=O)N2CCC(n3cnc4cc(F)ccc43)CC2)cc(OC)c1OC,-9.25%
7,Cc1ccc(C2CCN(C(=O)Nc3ccccc3)C2)cc1 (stereo not drawn),11.5%
8,Cc1ccc(NC(=O)CCN2CCOCC2)cc1C,11.1%
9,O=S(=O)(CCc1nnc(-c2ccc(Br)cc2)o1)c1ccc(Cl)cc1,6.04%
10,CCN(CC)CCN(C(=O)c1ccc(C(=O)c2ccccc2)cc1)c1nc2c(OC)cccc2s1.Cl,-33%
11,S=C(NC1CCCCC1)N1CCN(C/C=C/c2ccccc2)CC1,3.77%
12,Cl.OC(CN1C2=NCCCN2c2ccccc21)c1ccc(Cl)cc1 (stereo not drawn),-76.2%
13,CCOc1ccc(N(C(=O)c2cnsn2)C(C(=O)NC2CCCCC2)c2ccncc2)cc1 (stereo not drawn),-52.1%
14,COCCCNC(=O)c1cc2c(=O)n(C)c3ccccc3c2n1C,-8.02%
15,CCc1nnc(NC(=O)C(C)N2C(=O)C3C4C=CC(C4)C3C2=O)s1 (stereo not drawn),3.03%
16,CCOc1ccc(Br)cc1C1C(C(=O)OC)=C(N)Oc2cc(N(C)C)ccc21 (stereo not drawn),16.6%
17,COc1ccc(OCC(=O)N/N=C(\C)CC(=O)Nc2ccc(OC)cc2[N+](=O)[O-])cc1,-61.8%
18,O=C(CCc1nc2cccnc2n1Cc1ccccc1)NCCc1ccc(Cl)cc1,-65.2%
19,COc1cccc(OCC(=O)N2CCC3(CC2)CC(=O)c2ccccc2O3)c1,-5.23%

row,SMILES,"hERG current change (%, negative = inhibition) at 1uM"
1,CCOC(=O)c1c(NC(=O)CCS(=O)(=O)c2ccccc2)sc2c1CCN(C(C)C)C2.Cl,-64.6%
2,COc1ccccc1N1CCN(c2ccnc3cc(Cl)ccc23)CC1,7.78%
3,Cc1cc(OCC(=O)NC(Cc2c[nH]c3ccc(O)cc23)C(=O)O)c2c(C)c(C)c(=O)oc2c1 (stereo not drawn),14.5%
4,CCCOc1ccccc1N/C(=N/c1nc(C)cc(C)n1)NC(=O)Nc1ccc(Cl)cc1,8.59%
5,CC(=O)c1cc(CN2CCC(n3nccc3NC(=O)c3ccccc3C)CC2)cs1,-15.8%
6,Cc1cc2c(cc1C)C(c1ccsc1)CC(=O)N2 (stereo not drawn),9.06%
7,Cc1cc2ccccc2c(=O)n1CC(=O)NCc1ccco1,18.5%
8,Cc1[nH][nH]c(=O)c1C=NCc1cccnc1,14.3%
9,CC(C)CC(=O)Nc1nc2ccc(S(C)(=O)=O)cc2s1,4.38%
10,CCOC(=O)CNc1c(-c2ccc(O)cc2)nc2ccc(Cl)cn12.Cl,-13.3%
11,Cn1c(SCC(=O)N/N=C/C=C\c2ccco2)nc2ccccc21,-13.7%
12,CCCc1cc(C(=O)O)c2ccccc2n1,-0.521%
13,O=C(CSc1nc2c(sc3ccccc32)c(=O)n1CCO)NCc1ccco1,-1%
14,CC(=O)Nc1ccc2c(c1)nc(CCN1CCN(c3ccccn3)CC1)n2C,12%
15,COc1cccc(N2CC(C(=O)N3CCC4(CC3)CC(=O)c3ccccc3O4)CC2=O)c1 (stereo not drawn),3.79%
16,OCCNc1c2c(nc3ccccc13)CCCC2,-15.9%
17,Cc1ccc2nc3c(cc(C(N)=S)c(=N)n3CCCOC(C)C)c(=O)n2c1,-65.1%
18,O=C(CSc1nnc(-c2cccnc2)n1Cc1ccco1)c1ccc(Cl)cc1,-21.1%
19,CC(=O)Nc1ccc(OCC(O)CN2C(C)CCCC2C)cc1.Cl (stereo not drawn),15.2%
